# The whole screen tested about 39,000 compounds, of which about 3,300 (8.5%) were called active. The entries come from a sample that favours actives as a whole.
# Tested on: HepG2
# Experiment: cytotoxicity call (relative viability < 0.9)
# Conditions: 10 µM
row,Structure (SMILES),cytotoxicity call
1,Cc1noc(C)c1S(=O)(=O)Nc1ccc2c(c1)CC(=O)N([C@@H](C)CO)C[C@@H](C)[C@@H](CN(C)Cc1ccc(-c3ccccc3)cc1)O2,inactive
2,C[C@H]1CN([C@@H](C)CO)C(=O)c2cccc(NS(=O)(=O)c3ccc(Cl)cc3)c2O[C@@H]1CN(C)Cc1ccc(C(=O)Nc2ccccc2N)cc1,inactive
3,C[C@@H]1CCCCO[C@@H](CN(C)Cc2ccc(Cl)c(Cl)c2)[C@@H](C)CN([C@@H](C)CO)C(=O)c2cc(NS(C)(=O)=O)ccc2O1,inactive
4,COC1=CC(=O)CC(C)C12Oc1c(Cl)c(OC)cc(OC)c1C2=O (stereo unspecified),active
5,Cc1ccc(CN)s1,inactive
6,Cc1noc(C)c1S(=O)(=O)Nc1ccc2c(c1)CC(=O)N([C@@H](C)CO)C[C@H](C)[C@@H](CN(C)C(=O)Nc1ccccc1)O2,inactive
7,COc1ccc(S(=O)(=O)N(C)C[C@H]2OCCCC[C@@H](C)Oc3ccc(NC(=O)NC4CCCCC4)cc3C(=O)N([C@@H](C)CO)C[C@H]2C)cc1,active
8,Nc1ncnc2c([C@@H]3N[C@H](CO)[C@@H](O)[C@H]3O)c[nH]c12,inactive
9,COC(=O)c1c(C#N)c(N)nc2c1CCC2,inactive
10,C[C@@H]1CN([C@@H](C)CO)C(=O)Cc2cc(NC(=O)Cc3ccccc3)ccc2O[C@@H]1CN(C)Cc1ccc(C(F)(F)F)cc1,active
11,Cc1noc(C)c1C(=O)OCC(=O)NC1CC1,inactive
12,C[C@H]1[C@H]([Si](C)(C)F)[C@@H](CCn2cc([C@H](O)c3ccccc3)nn2)O[C@]12C(=O)N(c1ccccc1)c1ccccc12,inactive
13,CN(C)CC(=O)N[C@@H]1CC[C@H](CC(=O)O)O[C@@H]1CO,inactive
14,CC(C)CC#Cc1ccc2c(c1)O[C@@H](CN(C)C(=O)C1CCOCC1)[C@H](C)CN([C@@H](C)CO)S2(=O)=O,inactive
15,COc1cc(C=CC(=O)O)cc(OC)c1OC,inactive
16,O=C(C[C@@H]1CC[C@@H]2[C@H](COC[C@H](O)CN2C(=O)Nc2ccc(Cl)c(Cl)c2)O1)NCc1ccc(Cl)c(Cl)c1,inactive
17,C[C@H]1CN([C@@H](C)CO)C(=O)c2cc(NC(=O)Nc3ccc4c(c3)OCO4)ccc2O[C@H]1CN(C)Cc1ccc(Oc2ccccc2)cc1,inactive
18,CC(C)Cn1cnc2ccccc21,inactive
19,C[C@@H]1CN([C@@H](C)CO)C(=O)c2cc(NS(=O)(=O)c3ccc(F)cc3)ccc2O[C@H]1CN(C)Cc1ccc(-c2ccccc2)cc1,inactive
20,C[C@@H]1CCCCO[C@H](CN(C)CC2CC2)[C@H](C)CN([C@@H](C)CO)C(=O)c2cc(NC(=O)Nc3ccccc3)ccc2O1,inactive
21,O=C(N[C@H]1CC[C@H](CCn2cc(C3(O)CCCC3)nn2)O[C@@H]1CO)C1CCOCC1,inactive

row,Structure (SMILES),cytotoxicity call
1,C[C@@H]1CCCCO[C@@H](CN(C)CC2CCCCC2)[C@H](C)CN([C@H](C)CO)C(=O)c2cc(NC(=O)Nc3ccc(C(F)(F)F)cc3)ccc2O1,active
2,C[C@@H]1CCCCO[C@H](CN(C)S(=O)(=O)c2cccs2)[C@@H](C)CN([C@H](C)CO)C(=O)c2cc(NC(=O)Nc3ccccc3)ccc2O1,inactive
3,Clc1ccc2c(c1)CCc1cccnc1C2=C1CCNCC1,active
4,C[C@@H]1CCCCO[C@H](CN(C)Cc2ccc(Cl)c(Cl)c2)[C@@H](C)CN([C@H](C)CO)C(=O)c2cc(NC(=O)c3ccccc3)ccc2O1,inactive
5,COCCNC(=O)C[C@@H]1CC[C@@H]2[C@@H](COc3ccc(NC(=O)Nc4cccc(F)c4)cc3C(=O)N2C)O1,inactive
6,C[C@@H]1CN([C@@H](C)CO)C(=O)c2cc(NC(=O)Nc3ccc4c(c3)OCO4)ccc2O[C@@H](C)CCCCO[C@@H]1CN(C)S(=O)(=O)c1ccc(F)cc1,inactive
7,O=C(O[C@@H]1O[C@@H]2COC(=O)c3cc(Oc4c(C(=O)O)cc(O)c(O)c4O)c(O)c(O)c3-c3c(cc(O)c(O)c3O)C(=O)O[C@H]2[C@H](OC(=O)c2cc(O)c(O)c(O)c2)[C@H]1OC(=O)c1cc(O)c(O)c(O)c1)c1cc(O)c(O)c(O)c1,inactive
8,COc1ccc(S(=O)(=O)N(C)C[C@H]2Oc3ccc(NC(=O)CCN4CCOCC4)cc3C(=O)N([C@@H](C)CO)C[C@@H]2C)cc1,inactive
9,Cc1ccc(S[C@]2(C(=O)NCCCN(C)C)CC(=O)N(Cc3cc(C(F)(F)F)cc(C(F)(F)F)c3)[C@@H]2c2ccc(CO)cc2)cc1,inactive
10,C[C@H](CO)N1C[C@H](C)[C@@H](CN(C)S(=O)(=O)c2cn(C)cn2)Oc2cc(C#Cc3ccccc3)ccc2S1(=O)=O,inactive
11,CCS(=O)(=O)Nc1ccc2c(c1)C(=O)N(C)C[C@@H](OC)[C@@H](C)CN(Cc1ccccn1)[C@H](C)CO2,inactive
12,C[C@H]1CN([C@@H](C)CO)C(=O)c2cc(NC(=O)Nc3ccc(C(F)(F)F)cc3)ccc2O[C@@H]1CN(C)C(=O)NC1CCCCC1,inactive
13,Cc1c(-c2ccc(C(N)=O)c3[nH]c4cc(C(C)(C)O)ccc4c23)cccc1-n1cnc2ccccc2c1=O,active
14,CO/N=C1\CN(c2nc3c(cc2F)c(=O)c(C(=O)O)cn3C2CC2)C[C@@H]1CN,inactive
15,C[C@H](CO)N1C[C@H](C)[C@H](CN(C)S(=O)(=O)c2ccc(C#N)cc2)Oc2ncc(C#CC(C)(C)O)cc2C1=O,inactive
16,C[C@H]1CCCCO[C@H](CN(C)C(=O)NC2CCCCC2)[C@@H](C)CN([C@@H](C)CO)C(=O)c2cc(NC(=O)c3ccccc3)ccc2O1,inactive
17,C[C@@H]1CN([C@H](C)CO)C(=O)c2cc(NC(=O)CCC(F)(F)F)ccc2O[C@@H](C)CCCCO[C@@H]1CN(C)CC1CCCCC1,inactive
18,COc1ccc(CN(C)C[C@H]2Oc3c(NC(=O)CCCCCC(=O)Nc4ccccc4N)cccc3C(=O)N([C@@H](C)CO)C[C@@H]2C)cc1,active
19,C[C@H]1CN([C@@H](C)CO)C(=O)Cc2cc(NC(=O)Nc3ccc(F)cc3)ccc2O[C@H]1CN(C)Cc1ccc(C(F)(F)F)cc1,active
20,O=C(C[C@H]1CC[C@@H]2[C@H](COC[C@@H](O)CN2S(=O)(=O)c2ccccc2)O1)N1CCOCC1,inactive
21,CCSc1cccc2cccnc12,inactive

row,Structure (SMILES),cytotoxicity call
1,Cc1ccc(S(=O)(=O)Nc2ccc3c(c2)CC(=O)N([C@H](C)CO)C[C@H](C)[C@@H](CN(C)Cc2ccc(C(F)(F)F)cc2)O3)cc1,inactive
2,C[C@H]1CN([C@@H](C)CO)C(=O)Cc2cc(NC(=O)Cc3cn(C)c4ccccc34)ccc2O[C@H]1CN(C)Cc1ccc(Cl)c(Cl)c1,inactive
3,C[C@@H]1CN([C@@H](C)CO)C(=O)c2cc(NS(=O)(=O)c3ccc(Cl)cc3)ccc2O[C@@H](C)CCCCO[C@H]1CN(C)S(=O)(=O)c1ccc(Cl)cc1,inactive
4,CN(C)CCCNC(=O)C[C@H]1CC[C@H]2[C@@H](COC[C@H](O)CN2S(=O)(=O)c2ccc(F)cc2)O1,inactive
5,Cl.N=C(NN=Cc1ccc(Cl)cc1)NN=Cc1ccc(Cl)cc1,inactive
6,Cc1cc(C(=O)O)cc(S(N)(=O)=O)c1,active
7,C[C@H](CO)N1C[C@H](C)[C@H](CN(C)CC2CC2)OCCCC[C@H](C)Oc2ccc(NC(=O)Nc3ccc(C(F)(F)F)cc3)cc2C1=O,active
8,O=C(C[C@@H]1C[C@@H]2c3cc(NC(=O)NC4CCCC4)ccc3O[C@@H]2[C@@H](CO)O1)NCCN1CCCCC1,inactive
9,O=C(C[C@@H]1CC[C@@H]2[C@H](COC[C@@H](O)CN2S(=O)(=O)c2ccccc2)O1)NCCN1CCCC1,inactive
10,COc1ccc(CN(C)C[C@@H]2Oc3ccc(NC(=O)Nc4cccc5ccccc45)cc3C(=O)N([C@H](C)CO)C[C@@H]2C)cc1,inactive
11,Cc1cccc(/C=C2\CS/C(=C\c3cccc(C)c3)C2=O)c1,inactive
12,C[C@@H]1CN([C@@H](C)CO)S(=O)(=O)c2ccc(C#Cc3ccc(F)cc3)cc2O[C@@H]1CN(C)C(=O)CN(C)C,inactive
13,COCC(=O)N1C[C@@H](C)[C@H](OC)CN(C)C(=O)c2cc(NC(=O)c3ccc(F)cc3)ccc2OC[C@H]1C,inactive
14,COc1ccc([C@H]([C@@H](O)Cc2ccccc2)N(CC#C[C@@H](O)c2ccccc2)[C@@H](Cc2ccccc2)C(OC)OC)cc1,inactive
15,C[C@@H]1CN([C@@H](C)CO)C(=O)c2cc(NC(=O)c3ccncc3)ccc2O[C@@H]1CN(C)Cc1ccncc1,inactive
16,C[C@H]1CN([C@@H](C)CO)C(=O)c2cccc(NC(=O)Nc3ccccc3)c2O[C@@H]1CN(C)C(=O)Nc1cccc2ccccc12,inactive
17,C[C@@H]1CN([C@@H](C)CO)C(=O)c2cccc(NC(=O)CCCCCC(=O)Nc3ccccc3N)c2O[C@H]1CN(C)C(=O)Nc1ccccc1,inactive
18,CO[C@H]1O[C@H](CO)[C@@H](OC(=O)Nc2cccc(F)c2)[C@@H]2OC(=O)[C@H](Cc3cccc(Br)c3)C/C=C/C[C@@H](Cc3cccc(Br)c3)C(=O)O[C@@H]12,inactive
19,C[C@@H]1CN([C@@H](C)CO)C(=O)c2cccc(NC(=O)C3CC3)c2O[C@H]1CN(C)Cc1ccc(Oc2ccccc2)cc1,inactive
